Activity calls are given as the source filed them.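 How the source made its calls: active means cell survival after UV exposure 2 SD above solvent-only control wells at 10 µM, confirmed on one or two repeats; inactive means the rest.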

Consider 25 compounds from PubChem BioAssay AID1347383 (Zoeller Lab, School of Medicine, Boston University, 2020).

This assay can be described thus: protection of CHO cells from pyrene-fatty acid UV killing, primary screen, phospholipid biosynthesis inhibitor project, ZR-82 cells, Analyticon library, screen 2 (AID 1347383).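 Further: survival reflects blocked phospholipid synthesis cutting uptake of the phototoxic fatty acid; compound and fatty acid exposure 3 h then viability read next day.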 As to conditions: ZR-82 CHO cells, CellTiter Blue, at 10 µM, peroxisome-deficient CHO-K1 variant, with DGAT-1, DGAT-2 and ACAT inhibitors. (The colour change of resazurin is a common sign of viable cells or microbes.)
As to `O=C1CC(c2ccc(O)cc2)Oc2cc(O)cc(O)c21` (stereo not given), the result was inactive. Consider `COc1c(C(=O)CC(=O)c2ccccc2)ccc2occc12`, for which the outcome was inactive. For `Cn1c(=O)c2c(ncn2C)n(C)c1=O` the value was “inactive”. Regarding `C=CC(C)(C)c1cc2cc3c(cc2oc1=O)OC(C(C)(C)OC(C)=O)C3` (stereo not given), the outcome was inactive. With `C[C@]12CC(=O)C3C[C@@]1(O)OC(O2)[C@H]3COC(=O)c1ccccc1`, the compound was classed as inactive. Next, `COc1c(C)c2c(c(O)c1C/C=C(\C)CC/C=C(\C)CCC(=O)O)C(=O)OC2`: “inactive”; `CC1=C2C(=O)O[C@@H](c3ccoc3)[C@]2(C)CCC1=O`: “inactive”; `COc1cc(CCC(=O)O)cc(OC)c1OC`: “inactive”. For `OC1C(c2ccccc2)CCC(c2ccccc2)C1O` (stereo not given), the compound was called inactive. In the case of `O=C(NC(CO)Cc1ccccc1)c1ccccc1` (stereo not given), the compound was called inactive. For `COc1cc(C(=O)/C(C)=C(\C)C(=O)c2ccc(O)c(OC)c2)ccc1O` the value was “inactive”; for `O=C1c2c(O)cc(O)cc2OC(c2cc(O)c(O)c(O)c2)C1O` (stereo not given), “inactive”; for `CC1=CC2=C(C=O)C(=O)[C@](C)(O)[C@@H](O)C2=CO1`, “inactive”. Next, `COc1cc2ccc3c(c2cc1OC)N(C)Cc1c(OC)c(OC)cc(OC)c1-3`: “inactive”. Next, `COC(=O)C1C(O)CCC2CN3CCc4c([nH]c5ccccc45)C3CC21` (stereo not given): “inactive”; `COc1ccc(C)c2c(O)c(CC=C(C)C)c(=O)oc12`: “inactive”; `Nc1ccccc1CCCCCCC(=O)O`: “inactive”. As to `CC(=O)Nc1ccccc1C(=O)O`, the call was inactive. `O=c1[nH]c2ccccc2c(-c2cccc(O)c2)c1O`: the call was inactive. Next, `O=C1NC(Cc2c[nH]c3ccccc23)C(=O)NC1Cc1ccccc1` (stereo not given): “inactive”; `C=C1C(=O)O[C@@H]2C[C@H](C)[C@@]3(O)C=C(C(C)=O)C4(CC3C[C@H]12)C(=O)O[C@H]1C[C@@H](C)C(CCC(C)=O)=CC[C@H]14` (stereo not given in full): “inactive”; `C/C=C/C1C=CC(O)C(O)C1C(O)C(C)=O` (stereo not given): “inactive”. For `O=C(CCc1ccc(O)cc1)c1c(O)cc(O)cc1O` the value was “inactive”; for `COc1cc(/C=C/C(=O)O)cc(OC)c1OC`, “inactive”; for `CCC1CN2CCc3cc(OC)c(OC)cc3C2CC1CC1NCCc2cc(OC)c(OC)cc21` (stereo not given), “inactive”.
